Test [1] can be described thus: NCI Yeast Anticancer Drug Screen. Data for the rad50 strain (AID 155).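 Also: 0% = growth of vehicle-only cultures of the same strain.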 The conditions noted are these: S. cerevisiae rad50 strain growth inhibition, hits give high values. In short, it runs like this: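 Readout: growth inhibition relative to vehicle-treated cultures. Compound exposure was carried out in a genetically defined yeast strain deficient in DNA damage repair.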

A short description of test [2]: NCI Yeast Anticancer Drug Screen. Data for the mec2-1 strain (AID 157). The conditions noted are these: S. cerevisiae mec2-1 strain, hits give high values. Summed up: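 Growth inhibition is read against vehicle-treated controls after compound exposure of the mec2-1 yeast strain, which is defective in DNA damage repair or cell cycle control.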
The nature of test [3]: NCI Yeast Anticancer Drug Screen. Data for the sgs1 mgt1 strain (AID 161).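 Also: 0% = growth of cultures given vehicle only.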 The conditions noted are these: S. cerevisiae sgs1 mgt1 strain, hits give high values. In short, it runs like this: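 Compounds are added to genetically altered yeast, and growth is compared with cultures given vehicle alone to give percent inhibition.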
Test [4] can be described thus: NCI Yeast Anticancer Drug Screen. Data for the cln2 rad14 strain (AID 165).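 Also: 0% = growth equal to vehicle treated cultures.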 The conditions noted are these: S. cerevisiae cln2 rad14 strain, hits give high values. In short, it runs like this: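 Growth inhibition, relative to vehicle-treated controls, is the read-out. The test organism is a yeast strain with defined genetic alterations, cln2 rad14.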
Test [5] can be described thus: NCI Yeast Anticancer Drug Screen. Data for the bub3 strain (AID 167). The conditions noted are these: S. cerevisiae bub3 mutant strain, hits give high values. Summed up: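 Readout: yeast growth inhibition, expressed relative to vehicle-only wells. The test organism is a mutant strain from a panel with lesions in DNA repair or checkpoint genes.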
Test [6] can be described thus: NCI Yeast Anticancer Drug Screen. Data for the mlh1 rad18 strain (AID 175). The conditions noted are these: S. cerevisiae mlh1 rad18 strain growth inhibition, hits give high values. In short, it runs like this:
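Cells of a genetically altered yeast strain, deficient in DNA damage repair, were treated with compound. Their growth was then compared with that of vehicle-treated cultures to give inhibition.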

[7] abbreviates: at 5.0 µM (retest, dose inferred, filed as 0.5).
The mark [8] stands for this setting: at 50.0 µM (retest, dose inferred, filed as 5.0).

The structures appear in SMILES notation. The panel holds about 79,000 compounds, 15% with a hit somewhere; the sample as a whole holds those more often. Unmarked numbers belong to inactive results. Active and inactive are the calls of the source. Rule as the data show it: active = growth inhibition above about 70%; inactive = the rest.

`CC(=O)C(C(=N)C#N)C(=O)Nc1ccccc1` (stereo not given): the growth inhibition is 1% in test [1] (setting [7]); 10% in test [1] (setting [8]); -6.9% in test [1] (at 50.0 µM); 2% in test [2] (setting [7]); -12% in test [2] (setting [8]); -34.5% in test [2] (at 50.0 µM). In addition, the growth inhibition in test [3] (setting [7]) is -8%; in test [3] (setting [8]), 7%; in test [3] (at 50.0 µM) it was -22.7%; in test [4] (setting [7]) it was -14%; in test [4] (setting [8]), -2%; in test [4] (at 50.0 µM) it was 33.6%. The growth inhibition in test [5] (setting [7]) is 6%; in test [5] (setting [8]), -2%; in test [5] (at 50.0 µM), -44%; in test [6] (setting [7]) it was 0%; in test [6] (setting [8]), 6%; in test [6] (at 50.0 µM), -15.2%.

For `N#CC(C(=O)C(=O)NC1C2CC3CC(C2)CC1C3)c1c(Cl)cccc1Cl` (stereo not given), the growth inhibition in test [1] (setting [7]) is 1%; in test [1] (setting [8]), 7%; in test [1] (at 50.0 µM), 31.7%; in test [2] (setting [7]), -4%; in test [2] (setting [8]) it was -32%; in test [2] (at 50.0 µM) it was 19.8%. In addition, the growth inhibition was -1% in test [3] (setting [7]); 3% in test [3] (setting [8]); 21.2% in test [3] (at 50.0 µM); 3% in test [4] (setting [7]); 5% in test [4] (setting [8]); 28.6% in test [4] (at 50.0 µM). The growth inhibition was -1% in test [5] (setting [7]); 5% in test [5] (setting [8]); 0.45% in test [5] (at 50.0 µM); -1% in test [6] (setting [7]); 5% in test [6] (setting [8]); 30.6% in test [6] (at 50.0 µM).

Take `CC(CN(C)C)C(/C=C/c1ccc(Cl)cc1)=N\NC(=O)c1ccccc1` (stereo not given): the growth inhibition was 3% in test [1] (setting [7]); 15% in test [1] (setting [8]); 17.6% in test [1] (at 50.0 µM); 2% in test [2] (setting [7]); 12% in test [2] (setting [8]); -4.45% in test [2] (at 50.0 µM). Further, the growth inhibition in test [3] (setting [7]) is 1%; in test [3] (setting [8]), -3%; in test [3] (at 50.0 µM) it was -15.3%; in test [4] (setting [7]), 2%; in test [4] (setting [8]) it was 6%; in test [4] (at 50.0 µM), -1.65%. For the same molecule, the growth inhibition in test [5] (setting [7]) is -3%; in test [5] (setting [8]) it was -10%; in test [5] (at 50.0 µM), -11.9%; in test [6] (setting [7]), 3%; in test [6] (setting [8]) it was -36%; in test [6] (at 50.0 µM) it was 27.2%.

For the molecule `COC(=O)C1(Cc2ccccc2C)Cc2ccc(C)cc2C1=O` (stereo not given), the growth inhibition was -1% in test [1] (setting [7]); 22% in test [1] (setting [8]); 49.3% in test [1] (at 50.0 µM); -2% in test [2] (setting [7]); 28% in test [2] (setting [8]); 25.9% in test [2] (at 50.0 µM). Moreover, the growth inhibition in test [3] (setting [7]) was 13%; in test [3] (setting [8]), 47%; in test [3] (at 50.0 µM) it was 64.9%; in test [4] (setting [7]), -3%; in test [4] (setting [8]) it was 4%; in test [4] (at 50.0 µM) it was 31.8%. Also, the growth inhibition in test [5] (setting [7]) was 9%; in test [5] (setting [8]), 71% (active); in test [5] (at 50.0 µM), 64.3%; in test [6] (setting [7]), -2%; in test [6] (setting [8]), 30%; in test [6] (at 50.0 µM), 65.9%.

With `CCC(=O)[O][Bi]([c]1ccccc1)[c]1ccccc1`, the growth inhibition was 79% (active) in test [1] (setting [7]); 96% (active) in test [1] (setting [8]); 90.2% (active) in test [1] (at 50.0 µM); 58% in test [2] (setting [7]); 97% (active) in test [2] (setting [8]); 92.4% (active) in test [2] (at 50.0 µM). Moreover, the growth inhibition is 68% in test [3] (setting [7]); 97% (active) in test [3] (setting [8]); 92.5% (active) in test [3] (at 50.0 µM); 49% in test [4] (setting [7]); 95% (active) in test [4] (setting [8]); 90% (active) in test [4] (at 50.0 µM). In addition, the growth inhibition in test [5] (setting [7]) was 81% (active); in test [5] (setting [8]) it was 96% (active); in test [5] (at 50.0 µM) it was 91.5% (active); in test [6] (setting [7]), 85% (active); in test [6] (setting [8]), 97% (active); in test [6] (at 50.0 µM), 90% (active).

In the case of `CN(C)CC(CN(C)C)C(=O)c1ccc2c(c1)OCO2`, the growth inhibition in test [1] (setting [7]) is -8%; in test [1] (setting [8]), -30%; in test [1] (at 50.0 µM), 84.7% (active); in test [2] (setting [7]), -15%; in test [2] (setting [8]), -13%; in test [2] (at 50.0 µM), 87% (active). In addition, the growth inhibition in test [3] (setting [7]) is -10%; in test [3] (setting [8]), -20%; in test [3] (at 50.0 µM), 92.6% (active); in test [4] (setting [7]), -6%; in test [4] (setting [8]), -8%; in test [4] (at 50.0 µM), 58.1%. The growth inhibition in test [5] (setting [7]) is -5%; in test [5] (setting [8]), 25%; in test [5] (at 50.0 µM) it was 58.6%; in test [6] (setting [7]), 0%; in test [6] (setting [8]), -20%; in test [6] (at 50.0 µM), 93% (active).

On to `CC1CCCC(CCN(C)CCC2CCCCC2)CC1` (stereo not given), for which the growth inhibition was 21% in test [1] (setting [7]); 98% (active) in test [1] (setting [8]); 99.3% (active) in test [1] (at 50.0 µM); 9% in test [2] (setting [7]); 99% (active) in test [2] (setting [8]); 99.2% (active) in test [2] (at 50.0 µM). The growth inhibition in test [3] (setting [7]) is 35%; in test [3] (setting [8]), 99% (active); in test [3] (at 50.0 µM), 99.4% (active); in test [4] (setting [7]), 21%; in test [4] (setting [8]), 97% (active); in test [4] (at 50.0 µM), 99.1% (active). Further, the growth inhibition in test [5] (setting [7]) is 7%; in test [5] (setting [8]) it was 79% (active); in test [5] (at 50.0 µM), 99% (active); in test [6] (setting [7]), 45%; in test [6] (setting [8]), 98% (active); in test [6] (at 50.0 µM), 99.1% (active).

`CC(C)CC(CC(C)C)NCC(C)OC(=O)C(c1ccccc1)c1ccccc1` (stereo not given): the growth inhibition in test [1] (setting [7]) is -1%; in test [1] (setting [8]), 94% (active); in test [1] (at 50.0 µM) it was 29.2%; in test [2] (setting [7]), -8%; in test [2] (setting [8]), 78% (active); in test [2] (at 50.0 µM) it was 50.3%. In addition, the growth inhibition in test [3] (setting [7]) was -3%; in test [3] (setting [8]) it was 97% (active); in test [3] (at 50.0 µM), 84.8% (active); in test [4] (setting [7]), -3%; in test [4] (setting [8]), 73% (active); in test [4] (at 50.0 µM) it was 20.9%. In addition, the growth inhibition in test [5] (setting [7]) was -9%; in test [5] (setting [8]), 93% (active); in test [5] (at 50.0 µM), 68.2%; in test [6] (setting [7]), 18%; in test [6] (setting [8]), 96% (active); in test [6] (at 50.0 µM), 95.2% (active).

As for `O=C(O)CSc1cc2c3ccccc3sc2c2ccccc12`, the growth inhibition in test [1] (setting [7]) was 16%; in test [1] (setting [8]) it was 96% (active); in test [1] (at 50.0 µM) it was 96.3% (active); in test [2] (setting [7]), 14%; in test [2] (setting [8]) it was 97% (active); in test [2] (at 50.0 µM), 97.8% (active). Besides, the growth inhibition was 11% in test [3] (setting [7]); 97% (active) in test [3] (setting [8]); 98.5% (active) in test [3] (at 50.0 µM); 4% in test [4] (setting [7]); 96% (active) in test [4] (setting [8]); 93.8% (active) in test [4] (at 50.0 µM). Also, the growth inhibition in test [5] (setting [7]) is 8%; in test [5] (setting [8]) it was 94% (active); in test [5] (at 50.0 µM), 79.7% (active); in test [6] (setting [7]) it was 12%; in test [6] (setting [8]), 97% (active); in test [6] (at 50.0 µM), 98.1% (active).

Consider `O=C1NC(c2ccccc2)(c2ccccc2)C(=O)N1SC(Cl)(Cl)Cl`, for which the growth inhibition in test [1] (setting [7]) was 98% (active); in test [1] (setting [8]) it was 98% (active); in test [1] (at 50.0 µM) it was 90.3% (active); in test [2] (setting [7]), 100% (active); in test [2] (setting [8]) it was 99% (active); in test [2] (at 50.0 µM), 89.3% (active). Besides, the growth inhibition in test [3] (setting [7]) is 99% (active); in test [3] (setting [8]) it was 99% (active); in test [3] (at 50.0 µM) it was 90.8% (active); in test [4] (setting [7]), 99% (active); in test [4] (setting [8]) it was 99% (active); in test [4] (at 50.0 µM) it was 89.7% (active). Further, the growth inhibition was 99% (active) in test [5] (setting [7]); 98% (active) in test [5] (setting [8]); 88.5% (active) in test [5] (at 50.0 µM); 98% (active) in test [6] (setting [7]); 99% (active) in test [6] (setting [8]); 87.2% (active) in test [6] (at 50.0 µM).

Values taken from PubChem BioAssay (NCI).
